Screening results: PubChem BioAssay, The Scripps Research Institute Molecular Screening Center
FBW7 act: human FBW7 E3 ligase activation, primary screen; AlphaScreen FBW7–phospho-cyclin E peptide binding, activator screen; Q969H0; 0.13% of 650,000 active; normalized activity (activation), % at 26.1 µM; in the data active = normalized activity above about 1.9%;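 note: purified mutant Fbw7 with reduced substrate affinity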
GPR151 ag: human GPR151 activation | Q8TDV0 | PathHunter beta-arrestin GPR151 cells, luminescence | activation, % at 11.2 µM | 1% of 650,000 active | AID 1508602; in the data active = activation above about 4.9%
Target sequence (Q8TDV0 whole entry, looked up): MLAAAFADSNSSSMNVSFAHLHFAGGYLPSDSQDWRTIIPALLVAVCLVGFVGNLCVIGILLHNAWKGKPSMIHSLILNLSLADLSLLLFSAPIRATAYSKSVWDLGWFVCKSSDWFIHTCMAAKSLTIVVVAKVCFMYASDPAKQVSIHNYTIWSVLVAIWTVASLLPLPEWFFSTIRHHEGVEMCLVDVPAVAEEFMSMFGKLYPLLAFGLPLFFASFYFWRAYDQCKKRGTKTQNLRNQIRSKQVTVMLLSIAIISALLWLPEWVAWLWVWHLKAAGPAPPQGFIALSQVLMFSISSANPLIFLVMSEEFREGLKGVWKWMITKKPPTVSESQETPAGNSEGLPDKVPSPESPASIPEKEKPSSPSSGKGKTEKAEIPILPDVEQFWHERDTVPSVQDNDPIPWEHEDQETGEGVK
MITF inh: blocks human microphthalmia-associated transcription factor | O75030 | AlphaScreen MITF homodimerization, bead proximity signal | inhibition, % at 2.6 µM | 0.91% of 650,000 active; in the data active = inhibition above about 50%
TEAD-YAP inh: TEAD-YAP interaction inhibition. HEK-TIYL cells, TEAD-Gal4/YAP UAS-luciferase luminescence. inhibition, % at 9.12 µM. 1.4% of 640,000 active. AID 1259422; in the data active = inhibition above about 32%
Numbers stand for hits. Rows were chosen to be rich in hits. Some 3.4% of all compounds tested hit in one or more screens of this group.

Screening NC(=O)c1sc2nc3c(c(-c4cccs4)c2c1N)CCCCC3 returned FBW7 act inactive, GPR151 ag inactive, MITF inh inactive and TEAD-YAP inh 36.1.
Screening O=C(Cc1ccc(Br)cc1)Nc1ccc(-c2cn3c(n2)SCC3)cc1 returned FBW7 act inactive, GPR151 ag inactive, MITF inh inactive and TEAD-YAP inh inactive.
Cn1c(=O)oc2cc(S(=O)(=O)N3CCCc4ccccc43)ccc21 was read as FBW7 act inactive, GPR151 ag inactive, MITF inh inactive and TEAD-YAP inh 55.1.
Screening CC(=O)Nc1cccc(NC(=O)c2cc3ccccc3oc2=O)c1 returned FBW7 act inactive, GPR151 ag inactive, MITF inh inactive and TEAD-YAP inh 46.
Screening O=C(NC1CC1)c1ccc(-c2nc(NCCOc3ccccc3)c3ncn(-c4ccccc4)c3n2)cc1 returned FBW7 act inactive, GPR151 ag inactive, MITF inh inactive and TEAD-YAP inh inactive.
CC1=C/C(=N\Nc2nc3ccccc3[nH]2)CC1 was read as FBW7 act inactive, GPR151 ag inactive, MITF inh inactive and TEAD-YAP inh 32.
For COc1ccc(OC)c(/C=C(\NC(=O)c2ccccc2)C(=O)N/N=C/c2cccc(O)c2)c1 the results were FBW7 act 2.5, GPR151 ag inactive, MITF inh inactive and TEAD-YAP inh inactive.
For CCn1c(/C=C2/C(=O)Nc3ccccc32)nc2ccccc2c1=O the results were FBW7 act inactive, GPR151 ag inactive, MITF inh inactive and TEAD-YAP inh inactive.
CCC1CCc2c(sc(NC(=O)c3ccc(Cl)c([N+](=O)[O-])c3)c2C(=O)OC)C1 (stereo not given) was read as FBW7 act inactive, GPR151 ag inactive, MITF inh inactive and TEAD-YAP inh inactive.
For COc1ccc(-n2c(O)c(C=Nc3ccccc3F)c(=O)[nH]c2=S)cc1 the results were FBW7 act inactive, GPR151 ag inactive, MITF inh inactive and TEAD-YAP inh inactive.
Screening CCN=c1scc(-c2ccccc2F)n1/N=C/c1ccc2c(c1)OCCO2 returned FBW7 act inactive, GPR151 ag inactive, MITF inh inactive and TEAD-YAP inh 51.
For Cc1oc(C(=O)N2c3ccccc3CC2C)cc1S(=O)(=O)N(C)C (stereo not given) the results were FBW7 act inactive, GPR151 ag inactive, MITF inh inactive and TEAD-YAP inh 49.
For O=C(NCc1nc(NCCCc2ccccc2)c2ccccc2n1)c1ccsc1 the results were FBW7 act inactive, GPR151 ag inactive, MITF inh inactive and TEAD-YAP inh 34.
`COC(=O)Nc1cc([N+](=O)[O-])cc([N+](=O)[O-])c1Br` gave FBW7 act inactive, GPR151 ag inactive, MITF inh inactive and TEAD-YAP inh 99.
CS(=O)(=O)N1CCc2nc(-c3cccnc3)nc(N3CCOCC3)c2C1 was read as FBW7 act inactive, GPR151 ag inactive, MITF inh inactive and TEAD-YAP inh inactive.
`O=C(CNc1cccc2ccccc12)N/N=C/c1ccc(Br)o1` gave FBW7 act inactive, GPR151 ag inactive, MITF inh inactive and TEAD-YAP inh inactive.
CC(C)(C)C(=O)Nc1ccc(C(=O)/C=C/c2ccco2)cc1 was read as FBW7 act inactive, GPR151 ag inactive, MITF inh inactive and TEAD-YAP inh 37.
Cc1ccc(Nc2nc(-c3c(C)nc4sccn34)cs2)c(C)c1 was read as FBW7 act inactive, GPR151 ag inactive, MITF inh inactive and TEAD-YAP inh 50.3.
Cc1ccc(CN(CC(=O)O)Cc2cn(-c3ccccc3)nc2-c2cccs2)cc1 was read as FBW7 act inactive, GPR151 ag inactive, MITF inh inactive and TEAD-YAP inh 59.6.
`CC(C)n1cnc2c(NC3CC3)nc(-c3ccc(C(N)=O)cc3)nc21` gave FBW7 act inactive, GPR151 ag inactive, MITF inh inactive and TEAD-YAP inh 40.
For NCCNCCOCCOc1ccc(F)cc1 the results were FBW7 act inactive, GPR151 ag inactive, MITF inh inactive and TEAD-YAP inh inactive.
O=C(Nc1ccccc1I)c1cccc([N+](=O)[O-])c1 was read as FBW7 act inactive, GPR151 ag inactive, MITF inh inactive and TEAD-YAP inh inactive.
For COc1ccc(C2C(C(=O)N3CCN(c4ccccc4OC)CC3)c3ccccc3C(=O)N2c2ccc(OC)cc2)cc1 (stereo not given) the results were FBW7 act inactive, GPR151 ag inactive, MITF inh inactive and TEAD-YAP inh 34.
`Oc1cccc2ccc(/C=N/Nc3ccc4ccccc4n3)nc12` gave FBW7 act inactive, GPR151 ag inactive, MITF inh inactive and TEAD-YAP inh 33.4.
`C/C(=N/NC(=O)CNC(=O)c1ccccc1F)c1ccc(C)cc1` gave FBW7 act inactive, GPR151 ag inactive, MITF inh inactive and TEAD-YAP inh inactive.
CCOC(=O)N1CCN(c2c(NCc3ccccc3)c(=O)c2=O)CC1 was read as FBW7 act inactive, GPR151 ag inactive, MITF inh inactive and TEAD-YAP inh 56.0.
c1cc(-c2ccnc(Nc3ccc(-n4cnnc4)cc3)n2)cc(N2CCOCC2)c1 was read as FBW7 act inactive, GPR151 ag inactive, MITF inh inactive and TEAD-YAP inh 45.
Screening CC(=O)c1ccc2c(c1)[C@@H]1C=CC[C@@H]1[C@H](c1ccc(C(=O)O)cc1)N2 returned FBW7 act inactive, GPR151 ag inactive, MITF inh 62.4 and TEAD-YAP inh inactive.
COc1cccc2sc(NC(=O)c3ccc(N(C)C)cc3)nc12 was read as FBW7 act inactive, GPR151 ag inactive, MITF inh inactive and TEAD-YAP inh inactive.
`c1ccc2oc(-c3cnc4ccc(NCc5ccncc5)nn34)cc2c1` gave FBW7 act inactive, GPR151 ag inactive, MITF inh inactive and TEAD-YAP inh inactive.
Screening c1cnc2c(-c3cnc4c(Nc5ccc6[nH]ccc6c5)nccn34)cccc2c1 returned FBW7 act inactive, GPR151 ag inactive, MITF inh inactive and TEAD-YAP inh 54.8.
`O=C1CC(N2CCCC2)C(=O)N1c1ccc(Cl)cc1` (stereo not given) gave FBW7 act inactive, GPR151 ag inactive, MITF inh inactive and TEAD-YAP inh inactive.
Screening Cc1nc(NC(=S)NC(=O)c2ccccc2)sc1C(C)(C)C returned FBW7 act inactive, GPR151 ag inactive, MITF inh inactive and TEAD-YAP inh 37.
`COc1cc(/C=C2/C(=O)ON=C2c2ccccc2)cc(OC)c1OC` gave FBW7 act inactive, GPR151 ag inactive, MITF inh 56.4 and TEAD-YAP inh inactive.
`N#Cc1ccc(/C=N/NC(=S)NCCN2CCOCC2)cc1` gave FBW7 act inactive, GPR151 ag inactive, MITF inh inactive and TEAD-YAP inh inactive.
For COc1ccccc1C(c1ccc(C)o1)c1ccc(C)o1 the results were FBW7 act inactive, GPR151 ag inactive, MITF inh inactive and TEAD-YAP inh inactive.
O=C(CSc1nc(Nc2ccc(F)c(F)c2)c2ccccc2n1)NCC1CCCO1 (stereo not given) was read as FBW7 act inactive, GPR151 ag inactive, MITF inh inactive and TEAD-YAP inh inactive.
